From PubChem BioAssay
Fam108B inh = mouse Fam108B serine hydrolase inhibitors, primary screen, counter-screen for RBBP9 inhibitor project, biochemical, fluorescence polarization; recombinant Fam108B, FP-Rh probe fluorescence polarization; inhibition, % at 9.51 µM; 300,000 compounds, 0.33% hits; AID 1947, 2009;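 active = inhibition above the screen mean inhibition plus 3 SD, computed separately per campaign, cut at about 18% in these data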;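 also: inhibitors lower polarization as less probe binds the enzyme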
pPAFAH inh = pPAFAH enzyme inhibitors, primary screen, biochemical, fluorescence polarization, human. inhibition, % at 3.39 µM. recombinant pPAFAH, FP-rhodamine probe fluorescence polarization. Platelet-activating factor acetylhydrolase (Homo sapiens), Q13093. 330,000 compounds, 1.5% hits. AID 463082, 2010;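 active = inhibition above the mean inhibition across the screen plus 3 SD, cut at about 25% in these data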;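 also: inhibitors block binding of the rhodamine activity-based probe so polarization drops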
PAFAH2 inh = PAFAH2 enzyme inhibitors, primary screen, biochemical, fluorescence polarization, human | recombinant PAFAH2, FP-rhodamine activity probe | inhibition, % at 3.39 µM | 340,000 compounds, 0.99% hits;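 active = inhibition above the mean over all tested compounds plus 3 SD, cut at about 30% in these data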;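 also: inhibitors block probe labeling of enzyme so polarization drops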
PAFAH1B2 FP inh = PAFAH1B2 enzyme inhibitors, primary screen, biochemical, fluorescence polarization, human; 340,000 compounds, 1.2% hits; Platelet-activating factor acetylhydrolase IB subunit alpha2 (Homo sapiens), P68402; recombinant PAFAH1B2, FP-rhodamine activity probe; inhibition, % at 3.39 µM;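 active = inhibition above the mean of all tested compounds plus 3 SD, cut at about 24% in these data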
Target sequence (P68402 whole entry, looked up): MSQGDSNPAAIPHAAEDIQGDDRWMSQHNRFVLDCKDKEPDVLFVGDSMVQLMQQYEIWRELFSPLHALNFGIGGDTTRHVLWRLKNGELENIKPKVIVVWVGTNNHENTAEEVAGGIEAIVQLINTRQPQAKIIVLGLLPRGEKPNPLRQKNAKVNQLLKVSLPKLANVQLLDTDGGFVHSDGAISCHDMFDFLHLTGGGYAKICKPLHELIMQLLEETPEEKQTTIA
PAFAH1B3 inh = PAFAH1B3 enzyme inhibitors, primary screen, biochemical, fluorescence polarization, human; Platelet-activating factor acetylhydrolase IB subunit alpha1 (Homo sapiens), Q15102; recombinant PAFAH1B3, FP-rhodamine probe; inhibition, % at 3.39 µM; 340,000 compounds, 0.28% hits; AID 492972, 2010;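 active = inhibition above the screen-wide average of all tested compounds plus 3 SD, cut at about 25% in these data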
PME-1 primary = PME-1 inhibitors via competitive probe labeling, primary screen, biochemical, fluorescence polarization, FP-Rh probe, HTS; AID 2130, 2009; Protein phosphatase methylesterase 1 (Homo sapiens), Q9Y570; inhibition, % at 5.9 µM; 320,000 compounds, 0.53% hits; recombinant PME-1;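 active = inhibition above the campaign mean of all compounds plus 3 SD, cut at about 26% in these data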;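 also: competitive labeling of PME-1 active site by serine hydrolase directed probe; inhibitors block probe labeling so polarization falls and inhibition rises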
Target sequence (Q9Y570 whole entry, looked up): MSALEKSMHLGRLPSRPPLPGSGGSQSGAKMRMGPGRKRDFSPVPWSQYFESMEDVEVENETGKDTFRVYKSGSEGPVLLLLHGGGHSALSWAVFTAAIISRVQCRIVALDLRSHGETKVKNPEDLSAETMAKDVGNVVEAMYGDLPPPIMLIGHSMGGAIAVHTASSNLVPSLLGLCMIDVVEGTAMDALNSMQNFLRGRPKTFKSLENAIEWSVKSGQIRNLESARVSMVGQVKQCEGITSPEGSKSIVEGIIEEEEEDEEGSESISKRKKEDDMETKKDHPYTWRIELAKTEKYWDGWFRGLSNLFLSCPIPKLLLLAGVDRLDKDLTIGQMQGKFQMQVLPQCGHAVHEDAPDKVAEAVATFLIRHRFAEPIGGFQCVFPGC
Of the large screens only hits and unclear results are named; the others gave an inactive call. In the library only some 2.8% were active in any assay of this set; here they are far more common.

COc1ccc2nc(NC(=O)CSc3nnc(N)s3)sc2c1	none
COC(=O)c1ccc(C)c(NC(=O)CCNC(=O)c2ccc([N+](=O)[O-])cc2)c1	pPAFAH inh 29.4
Cc1nn2c(NCCN(C)C)c3c(nc2c1-c1ccccc1)CCCC3	none (no result: PAFAH2 inh, PAFAH1B2 FP inh, PAFAH1B3 inh)
COc1ccc(/C(N)=N/OC(=O)CSc2ccccc2)cc1	PAFAH1B2 FP inh 29.3
Cc1[nH]c2ccccc2c1/C=N/n1cnnc1	none
Cc1cc(C)c2c(-n3cccc3)nn(C)c2n1	none
O=C(CS(=O)(=O)c1cn(Cc2ccc(Cl)cc2)c2ccccc12)N1CCCCC1	PAFAH1B2 FP inh 28
O=C(Nc1ccc([N+](=O)[O-])cc1)Nc1ccc2[nH]c(=O)[nH]c2c1	PME-1 primary 29.6
COc1cc(C(c2c(C(=O)O)[nH]c3ccccc23)c2c(C(=O)O)[nH]c3ccccc23)ccc1OCc1ccccc1	PAFAH1B2 FP inh 57.3
Cc1cc(C)cc(NS(=O)(=O)c2ccc(NC(=O)C3CCCCC3C(=O)O)cc2)c1 (centres undefined)	pPAFAH inh 28.0
O=c1c2ccccc2nc2n1CCCCN2	none
O=C(Cn1nnc(-c2cc(C(F)(F)F)cc(C(F)(F)F)c2)n1)NNC(=S)Nc1ccc(Cl)cc1	pPAFAH inh 27
CCOc1ccccc1C(=O)NCC(=O)NCCSc1ccc(Br)cc1	PAFAH1B2 FP inh 28 (no result: Fam108B inh, pPAFAH inh, PME-1 primary)
CCOC(=O)C1=C(C)Nc2ccccc2N/C1=N\S(=O)(=O)c1ccc(Cl)cc1	none (no result: Fam108B inh)
COc1ccc(-c2cnnc(N/N=C/c3ccc(O)c(O)c3)n2)cc1	PME-1 primary 29
CCOc1ccc(NC(=O)Cn2c(=O)n(CCCC(=O)NC3CCN(Cc4ccccc4)CC3)c(=O)c3ccccc32)cc1	none
S=c1[nH]nc(-c2ccccc2)n1Cc1ccccc1	none
Cc1ccccc1-n1cc(-c2ccc(Br)cc2)nc1SCC(N)=O	none (no result: PAFAH2 inh, PAFAH1B2 FP inh, PAFAH1B3 inh)
O=C(Oc1ccc(-c2ccccc2)cc1)c1ccco1	PAFAH1B2 FP inh 32 (no result: Fam108B inh, pPAFAH inh, PME-1 primary)
C=C1CCC[C@]2(C)C[C@H]3OC(=O)C(CN4CCCCC4CO)[C@H]3CC12 (some centres undefined)	PAFAH2 inh 44, PAFAH1B2 FP inh 36
CCc1cccc(CC)c1NC(=S)NCC(c1cccnc1)N(C)C (centres undefined)	none
COc1cccc(CSc2nc3sc(C)c(C)c3c(=O)n2Cc2ccco2)c1	pPAFAH inh 26
Cc1cccc(NC(=S)NNC(=O)c2csc3c2CCC(C)C3)c1 (centres undefined)	pPAFAH inh 27
CCc1ccc(CNc2ccc(N3CCN(C(C)=O)CC3)cc2)cc1	pPAFAH inh 30.2
O=C1Nc2ccc(F)cc2C12Nc1ccccc1-c1nnc(SCc3ccccc3Cl)nc1O2 (centres undefined)	PAFAH1B2 FP inh 24.6
CCOC(=O)C1(C(F)(F)F)N=C(c2cccnc2)OC(N2CCOCC2)=N1 (centres undefined)	none
Oc1c(Br)cc(Br)cc1/C=N/n1c(-c2ccccc2)n[nH]c1=S	none
COc1cc(OC)cc(C(=O)NNC(=O)c2cc3ccccc3cc2O)c1	none (no result: Fam108B inh, pPAFAH inh, PME-1 primary)
COc1ccccc1-c1c(C)nn2c(N3CCN(Cc4ccccc4)CC3)cc(C)nc12	pPAFAH inh 28.2
CCc1nnc(NC(=O)C2Cc3ccccc3CN2S(=O)(=O)CC)s1 (centres undefined)	none
COC1=C(Br)C(=O)c2ncccc2C1=O	PAFAH2 inh 48.1, PAFAH1B3 inh 57.5 (no result: Fam108B inh, pPAFAH inh, PME-1 primary)
CCc1ccc(/C=C2/SC(=S)N(CCCC(=O)Nc3ccccc3C(=O)O)C2=O)cc1	PAFAH2 inh 44, PAFAH1B2 FP inh 61
N/C(=N\OC(=O)Cc1ccccc1)c1cccc(Br)c1	PAFAH1B2 FP inh 29.5
O=C1/C(=C\c2ccco2)SC(=S)N1c1ccccc1	pPAFAH inh 29
CC(C)(C)S(=O)N1Cc2cc(CO)cc(CCO)c2[C@H]1CCO (some centres undefined)	none (no result: Fam108B inh, pPAFAH inh, PME-1 primary)
OCC1OC(n2ccc3c(SCc4ccccc4)ncnc32)C(O)C1O (centres undefined)	none (no result: Fam108B inh, pPAFAH inh, PME-1 primary)
COc1ccc(N2C(=O)NC(NC(=O)c3cccnc3)(C(F)(F)F)C2=O)cc1 (centres undefined)	none
O=C1CC(c2cccc(Cl)c2)c2cc3c(cc2N1)CCC3 (centres undefined)	pPAFAH inh 27.7
CCC(=O)N1c2ccc(S(=O)(=O)N3CCN(c4ccccc4Cl)CC3)cc2CC1C (centres undefined)	none
C=C1CCC[C@]2(C)C[C@H]3OC(=O)C(CNC(C)(CO)CO)[C@H]3CC12 (some centres undefined)	PAFAH2 inh 33, PAFAH1B2 FP inh 28
COc1cc(C)c(/C=C/C(C)=C/C=C/C(C)=C/C(=O)O)c(C)c1C	pPAFAH inh 29
Cc1ccc(Cl)cc1NC(=O)COC(=O)C1CC1	none
Cc1cc(OCC(=O)NCC2CCC(C(=O)O)CC2)c2c(C)c(Cc3ccccc3)c(=O)oc2c1 (centres undefined)	none
Cc1cccc(CSc2nnc3c(n2)[nH]c2ccccc23)c1	none
Oc1ccc(N=C/C=C/c2ccc(Br)cc2)cc1-c1nc2ccccc2s1	pPAFAH inh 52.8 (no result: PAFAH2 inh, PAFAH1B2 FP inh, PAFAH1B3 inh)
CC(C)CC(=O)Nc1ccc(Oc2ccc3c(c2)C(=O)NC3=O)cc1	none
O=C(CN1C(=O)NC(c2ccccc2)(c2ccccc2)C1=O)Nc1ccc2[nH]c(=O)[nH]c2c1	pPAFAH inh 25
CC1(C)C(=O)N(c2ccccc2)C1c1ccccc1O (centres undefined)	PAFAH1B2 FP inh 52.1
CCOc1ccc(NS(=O)(=O)c2cc3c4c(c2)CCN4C(=O)CC3)cc1	pPAFAH inh 25
O=C1OC(C(=O)Nc2ccccc2)Cc2ccccc21 (centres undefined)	pPAFAH inh 25, PAFAH2 inh 49
C/C(=N/OC(=O)c1c(F)cccc1F)c1nccs1	none
CCC(CO)Oc1cc(NCc2ccccc2)c2ncn(C(C)C)c2c1 (centres undefined)	none (no result: Fam108B inh, PME-1 primary)
COc1ccc(CCC(=O)Nc2ccc(N3CCOCC3)c(S(=O)(=O)Nc3ccc(OC)cc3)c2)cc1	none (no result: Fam108B inh, pPAFAH inh, PME-1 primary)
O=C1CCCN1c1ccc(S(=O)(=O)Oc2ccc(Cl)cc2)cc1[N+](=O)[O-]	PAFAH1B2 FP inh 69.0
CC(C(=O)OCC(=O)Nc1ccc(S(N)(=O)=O)cc1)N1C(=O)c2ccccc2C1=O (centres undefined)	none (no result: Fam108B inh, PME-1 primary)
CCc1ccccc1NC(=O)CN(C)C(=O)c1cccc(S(=O)(=O)N2CCCCCC2)c1	none (no result: Fam108B inh)
COc1ccccc1CN(C)CC(=O)NC1CCCc2ccccc21 (centres undefined)	none
O=c1[nH]nc(SCc2cc(Cl)ccc2Cl)c(=O)[nH]1	PAFAH1B2 FP inh 28.6
C=C1C(=O)[C@@]23[C@H](O)C[C@@H]4C(C)(C)CC[C@H](O)[C@]4(C)[C@@H]2C[C@H](O)[C@@H]1[C@H]3O	PAFAH1B2 FP inh 81
CCN(CC)CCCn1c2c(c(SCC(=O)Nc3cccc4ccccc34)nc1=O)CCC2	PAFAH2 inh 32.1, PAFAH1B2 FP inh 33.9, PAFAH1B3 inh 35.7
O=C(Nc1cc([N+](=O)[O-])ccc1O)c1cccc(C(=O)Nc2cc([N+](=O)[O-])ccc2O)c1	PAFAH2 inh 33.4, PAFAH1B3 inh 33.9
